Data: PubChem BioAssay (NCATS)
Records with an inconclusive call do not appear. Activity calls are given as the source filed them. Calls follow the shape of the dose curve; as a rule, active = well fitted inhibition curve with a large enough effect; inconclusive = small, poorly fitted or top-dose-only effect; inactive = flat fitted curve, though single readings scatter.

Test system: CRL-7250
Assay: Cytotoxic Profiling of Annotated Libraries Using Quantitative High-Throughput Screening (AID 1296008); also: nearly all actives have a fitted effect of over 60% in size
Conditions: Five cell lines viability, CellTiter-Glo ATP luminescence, 48-72 h; max response: stronger effect = lower value
In short: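 Compounds were pin-transferred onto cells and incubated 48 or 72 hr at 37 degree Celsius, 95% humidity. CellTiter-Glo was added, plates sat 10 min at room temperature, then ATP-coupled luminescence was imaged as the viability read-out.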
% is scaled to controls: 0 for no effect and ±100 for the full control effect; potency is read from the fitted curve at half-maximal effect.

Compound	outcome	max response	Potency
O=C1NC(Cc2c[nH]c3ccccc23)C(=O)NC1Cc1cnc[nH]1 (stereo unspecified)	inactive	–	–
CC(O)/C=C/C1OC(=O)CC1Nc1ccc(C(=O)O)cc1 (stereo unspecified)	–	-10.3% (inactive)	–
CC(C)CCC[C@@H](C)[C@H]1CC[C@H]2[C@@H]3CC(=O)[C@H]4C[C@@H](O)CC[C@]4(C)[C@H]3CC[C@]12C	–	-2.74% (inactive)	–
CS(=O)(=O)NCC1CCC(Nc2nc3c(s2)CCSc2ccccc2-3)CC1 (stereo unspecified)	–	-26.8% (inactive)	–
C=C[C@]1(C)C=C2CCC3C(C)(CCC[C@@]3(C)C(=O)O)C2CC1 (stereo partly specified)	inactive	–	–
CCC(C)C(=O)OC1CC(O)C23C4OCC5(C(O)CC2C1(C)C(O)O4)C3C(=O)CC1(C)C(c2ccoc2)CC2OC215 (stereo unspecified)	–	–	3.55 µM (active)
CC1=C(C(=O)OCc2ccccc2)C(c2ccc(-c3ccccc3)cc2)NC(=O)N1CCCCCC(=O)O (stereo unspecified)	–	-0.424% (inactive)	–
Cn1cncc1C(N)(c1ccc(Cl)cc1)c1ccc2c(c1)c(-c1cccc(Cl)c1)cc(=O)n2C (stereo unspecified)	–	–	23.1 µM (active)
CC1CC[C@]2(C(=O)O)CC[C@]3(C(=O)O)C(=CCC4[C@@]5(C)CC[C@H](OC6OC(C)C(O)C(OC7OC(CO)C(O)C(O)C7O)C6O)C(C)(C)C5CC[C@]43C)C2C1C (stereo partly specified)	–	-0.92% (inactive)	–
CC1CCC2C(C)(C)[C@@H](O)CC[C@]2(C)C12Cc1c(O)cc3c(c1O2)CN(C(CCC(=O)O)C(=O)O)C3=O (stereo partly specified)	–	-1.01% (inactive)	–
C[C@@H]1CC[C@]2(C(=O)O)CC[C@]3(C)C(=CCC4[C@@]5(C)CC[C@H](O)C(C)(C)C5C(O)C[C@]43C)[C@@H]2[C@]1(C)O (stereo partly specified)	–	-5.69% (inactive)	–
COc1cc(OC)c(/C=C/S(=O)(=O)Cc2ccc(OC)c(NCC(=O)O)c2)c(OC)c1	–	–	0.231 µM (active)
Cc1ccc(-c2ccc3ncc4c(c3n2)n(C2CCN(C(=O)[C@H](C)O)CC2)c(=O)n4C)cn1	–	–	0.146 µM (active)
CN1CCN(Cc2ccc(-c3cnc4[nH]cc(-c5ccc6[nH]ccc6c5)c4c3)cc2)CC1	–	–	10.3 µM (active)
CC(C)=CC/C=C(\C)[C@H]1CC[C@]2(C)[C@@H]1[C@H](O)C[C@@H]1[C@@]3(C)CC[C@H](O)C(C)(C)[C@@H]3[C@@H](O[C@@H]3O[C@H](CO)[C@@H](O)[C@H](O)[C@H]3O)C[C@]12C	–	2.02% (inactive)	–
C=C[C@H]1C(O[C@@H]2O[C@H](CO)[C@@H](O)[C@H](O)[C@H]2O)OC=C2C(=O)N3CCc4c([nH]c5ccccc45)[C@H]3C[C@H]21 (stereo partly specified)	inactive	–	–

Compound	outcome	max response	Potency
CC(=O)O[C@@H]1c2c(C)coc2C(=O)[C@@]23O[C@@H]2CC[C@H](C)[C@@]13C	–	3.98% (inactive)	–
Nc1ccc(/C=C/C(=O)NCc2cc3cc(-c4ccc(C(=O)N5CCC(F)(F)CC5)cc4)cc(-c4ccc(F)cc4)c3o2)cn1	–	–	3.66 µM (active)
C=C1CC[C@H]2[C@@](C)(CCC(O)[C@@]2(C)CO)[C@@H]1CCC1=CCOC1=O (stereo partly specified)	–	0.497% (inactive)	–
O=C(O)/C=C/c1ccc(O)c(O[C@@H]2O[C@H](CO)[C@@H](O)[C@H](O)[C@H]2O)c1	inactive	–	–
CC(=O)O[C@@H]1C[C@@H](OC(C)=O)C(C)(C)/C=C/[C@H](C)[C@H](OC(C)=O)[C@@]2(O)C[C@H](C)[C@H](OC(=O)c3ccccc3)[C@@H]2/C=C/1C	–	-20.7% (inactive)	–
NCc1c[nH]c(=S)n1[C@@H]1CCc2c(F)cc(F)cc2C1	inactive	–	–
CC12CCC3c4ccc(OC5OC(C(=O)O)C(O)C(O)C5O)cc4CCC3C1CCC2O (stereo unspecified)	inactive	–	–
OC[C@H]1O[C@@H](Oc2cc(O)c3c(c2)O[C@@H](c2ccc(O)cc2)[C@H](O)C3)[C@H](O)[C@@H](O)[C@@H]1O	–	-1.22% (inactive)	–
C/C(=C/CO)CC[C@@H]1[C@@](C)(O)CCC2C(C)(C)CCC[C@]21C (stereo partly specified)	–	1.57% (inactive)	–
COc1c/c(=C2\C=c3ccccc3=N2)[nH]/c1=C\c1[nH]c(C)cc1C	–	–	1.84 µM (active)
CC(C)c1ccc2c(c1)C(=O)CC1[C@@](C)(C(=O)O)CCC[C@]21C (stereo partly specified)	–	2.88% (inactive)	–
COc1ccc(C(O)C(C)OC2OC(CO)C(O)C(O)C2O)cc1 (stereo unspecified)	–	-9.11% (inactive)	–
C[C@@H]1CN(Cc2ncccn2)C[C@H]1c1nc2c(cnn2C2CCOCC2)c(=O)[nH]1	–	1.7% (inactive)	–
Cc1cc(Nc2cc(N3CCN(C)CC3)nc(/C=C/c3ccccc3)n2)n[nH]1	–	–	5.8 µM (active)
CS(=O)(=O)c1ccc([C@H](CC2CCCC2)C(=O)Nc2nccs2)cc1	–	1.1% (inactive)	–
